Assay outcomes as filed in PubChem BioAssay.
Sampled rows, rich in hits. Any-hit rate of the full collection: about 2.7%.
HTT-AS promoter – HTT-AS promoter activation. HEK293 HTT-AS promoter firefly luciferase reporter, 24 h; response scale: percent change from vehicle, -100% = no light. Potency, µM (top dose mostly 57.5 µM), for the others: at the top dose activity change, positive = activation, usual class: activators. 0.24% of 48,000 active; further: potency means the concentration at half of the fitted maximal effect; nearly all actives have a fitted effect of over 55% in size
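Luminescence was read after Dual-Glo reagent and a 10 min room-temperature incubation. Values were normalized to vehicle (0% activity) and zero RLU (-100% activity). Reporter HEK293 cells had been exposed to compounds (up to 57.5 uM final) for 24 h.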
NTMT1 inhibitor – NTMT1 methyltransferase inhibition; Q9BV86; NTMT1 MTase-Glo SAH luminescence, purified enzyme; Potency, µM (titrated, usually from 114 µM), for inactives: at the highest dose activity change, negative = inhibition, most hits filed as inhibitors; 2.5% of 59,000 active; AID 1645870;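 further: potency means the concentration at half of the fitted maximal effect; plate controls were DMSO vehicle for no effect and no enzyme for full effect; nearly all actives have a fitted effect of over 65% in size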
GALC G270D act – enhancers of human galactocerebrosidase G270D mutant activity in cells | P54803 | 145M-Twi-hGALC-G270D cells (Twitcher mouse brain line with human GALC G270D), HMU-beta-Gal fluorescence, 48 h | Potency, µM (titrated, usually from 57.5 µM), usual class: activators | 0.1% of 45,000 active; further: potency means the concentration at half of the fitted maximal effect; 0% is about no effect; nearly all actives have a fitted effect of over 65% in size
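Fluorogenic HMU-b-Gal hydrolysis (0.1 mM final, pH 5.2 citrate-phosphate with 1 mg/mL sodium taurocholate; carbonate stop buffer) measures mutant GALC activity after compound treatment of live 145M-Twi Twitcher brain cells stably carrying human GALC-G270D, with wild-type GALC line alongside; activation sought.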
HTT prom inh – inhibitors of huntingtin promoter activity; HEK293 HTT promoter firefly luciferase reporter, 24 h; Potency, µM (highest dose often 57.5 µM), for the others: at the top dose activity change, negative = inhibition, most hits filed as inhibitors; 0.93% of 48,000 active; further: potency means the concentration at half of the fitted maximal effect; nearly all actives have a fitted effect of over 50% in size
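Quantitative HTS used concentration series of up to 57.5 uM final on HEK293 luciferase reporter cells, 24 h at 37 degrees C. Readout was Dual-Glo firefly luminescence.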
Sfp PPTase inh – Sfp PPTase inhibition, chemistry optimization | shares compounds with NTMT1 inhibitor | purified Sfp PPTase enzyme activity, qHTS | Potency, µM (doses to about 114 µM), for inactives: at the top dose activity change, negative = inhibition, actives largely listed as inhibitors | 78% of 230 active
Bsub HM489 growth – reduces growth of B. subtilis HM489 strain; B. subtilis HM489 (acpS-) growth, BacTiter-Glo, 5 h; Potency, µM (highest dose often 114 µM), for the others: top-dose activity change, negative = inhibition, most hits filed as inhibitors; shares compounds with NTMT1 inhibitor; 50% of 220 active
Sfp gel opt – inhibits B. subtilis Sfp PPTase in gel assay; Potency, µM (highest dose often 250 µM), without a hit: at the highest dose activity change, negative = inhibition, usual class: inhibitors; 54% of 220 active; AID 540355; shares compounds with NTMT1 inhibitor; purified Sfp PPTase, gel-based product detection
Sfp inh gel – inhibits B. subtilis Sfp PPTase in gel-based assay. shares compounds with NTMT1 inhibitor. purified Sfp PPTase, gel-based product detection. Potency, µM (top dose mostly 250 µM), without a hit: at the top dose activity change, negative = inhibition, hits mostly inhibitors. 90% of 45 active. AID 602362
Sfp SAR2 – inhibits B. subtilis Sfp PPTase in second SAR round; shares compounds with NTMT1 inhibitor; purified Sfp enzyme, PPTase activity, qHTS; Potency, µM (highest dose often 57.1 µM), without a hit: at the top dose activity change, negative = inhibition, usual class: inhibitors; 87% of 230 active; AID 602370
hGST A1-1 inh – hGST A1-1 enzyme inhibition, Sfp SAR counter-screen; Potency, µM (doses to about 114 µM), for inactives: at the top dose activity change, negative = inhibition, hits mostly inhibitors; AID 602391; 55 tested, under 10 active; shares compounds with NTMT1 inhibitor; hGST A1-1 enzyme activity counter-screen, qHTS
HSD17B4 inh – HSD17B4 (human) inhibition, HPGD counter-screen. shares compounds with NTMT1 inhibitor. AID 743187. Potency, µM (doses to about 57.1 µM), for the others: top-dose activity change, negative = inhibition, actives largely listed as inhibitors. 10% of 230 active. purified HSD17B4, estradiol/NAD+, NADH fluorescence
Target sequence (P51659 whole entry, looked up): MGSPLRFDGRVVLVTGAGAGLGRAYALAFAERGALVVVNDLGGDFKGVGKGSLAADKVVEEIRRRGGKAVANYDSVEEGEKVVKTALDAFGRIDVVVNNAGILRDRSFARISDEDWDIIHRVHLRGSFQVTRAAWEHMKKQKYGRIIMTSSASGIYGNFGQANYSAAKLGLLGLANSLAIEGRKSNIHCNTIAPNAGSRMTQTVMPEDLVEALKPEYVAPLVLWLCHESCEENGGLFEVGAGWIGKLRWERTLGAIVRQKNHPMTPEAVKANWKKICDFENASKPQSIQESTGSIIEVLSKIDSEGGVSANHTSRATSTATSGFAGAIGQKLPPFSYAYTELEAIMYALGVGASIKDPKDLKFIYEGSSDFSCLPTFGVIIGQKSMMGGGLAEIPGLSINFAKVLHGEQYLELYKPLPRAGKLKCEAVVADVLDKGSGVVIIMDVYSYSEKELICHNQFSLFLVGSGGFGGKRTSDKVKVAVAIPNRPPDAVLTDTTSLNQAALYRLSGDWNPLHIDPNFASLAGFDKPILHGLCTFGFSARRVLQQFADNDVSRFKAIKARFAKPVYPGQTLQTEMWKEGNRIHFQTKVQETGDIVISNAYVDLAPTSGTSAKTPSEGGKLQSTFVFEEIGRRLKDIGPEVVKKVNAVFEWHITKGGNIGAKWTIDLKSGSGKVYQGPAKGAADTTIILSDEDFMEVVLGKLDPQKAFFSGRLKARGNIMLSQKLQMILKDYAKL
ALDH1A1 inh – inhibits human ALDH1A1, off-target for HPGD inhibitors. shares compounds with NTMT1 inhibitor. recombinant ALDH1A1, NADH fluorescence, propionaldehyde/NAD+. Potency, µM (highest dose often 57.1 µM), inactives show top-dose activity change, negative = inhibition, actives largely listed as inhibitors. 93% of 230 active. AID 743195
NNMT counter – blocks human NNMT methyltransferase | shares compounds with NTMT1 inhibitor | NNMT MTase-Glo luminescence, SAH detection | Potency, µM (series often up to 57.1 µM), without a hit: at the top dose activity, negative = inhibition, usual class: inhibitors | 10% of 120 active
The depositor's hits bear a star; i = inactive; ? = inconclusive; · = not tested or not shown; [ ] = another dose, or the depositor's remark. The call rests on the fitted dose curve; in most records, active means well fitted curve in the direction sought with a large enough effect; inconclusive means small, poorly fitted or top-dose-only effect, or another doubt; inactive means no such curve, though single readings can be large; an effect the other way counts as inactive or inconclusive.

SMILES | HTT-AS promoter | NTMT1 inhibitor | GALC G270D act | HTT prom inh | HSD17B4 inh | ALDH1A1 inh | others
COc1ccc2nc(-c3cc(OC)c(OC)c(OC)c3)cc(C(=O)NCC(=O)Nc3ccc(C(C)=O)cc3)c2c1 | · | 5%[57.5 µM] | · | · | · | · | NNMT counter=?
COc1cccc(NC(=S)N2CCN(c3ccc(Cl)c(Cl)c3)CC2)n1 | · | · | · | · | ? | 6.1µM* | Sfp PPTase inh=?;Bsub HM489 growth=30%;Sfp gel opt=95µM*;Sfp inh gel=107µM*;Sfp SAR2=8.1µM*;hGST A1-1 inh=?
C=CC1(C)C=C2CC[C@H]3[C@@](C)(C(=O)O)CCC[C@]3(C)C2CC1 (stereo partly specified) | · | -16%[29.8 µM] | · | · | · | ·
Cc1cc(C)nc(NC(=S)N2CCN(c3ccc(Cl)cc3Cl)CC2)c1 | · | · | · | · | 5% | 17µM* | Sfp PPTase inh=1.2µM*;Bsub HM489 growth=8.3µM*;Sfp gel opt=3.2µM*;Sfp inh gel=3.8µM*;Sfp SAR2=1µM*;hGST A1-1 inh=2.4µM*
Cc1ccc(C)c(Nc2nn3c(=O)c4ccc(C(=O)NCCC5=CCCCC5)cc4nc3s2)c1 | -21% | -4% | i | -10% | · | ·
C=CC(=O)N1CC(N2CCN(C(=O)CNc3cc(C4CC4)c(Cl)cc3O)CC2)C1 | · | 1%[57.5 µM] | · | · | · | ·
COc1ccnc(NC(=S)N2CCN(c3ccc(Cl)cc3Cl)CC2)c1 | · | ? | · | · | -6% | 4.3µM* | Sfp PPTase inh=3µM*;Bsub HM489 growth=13µM*;Sfp gel opt=7.9µM*;Sfp inh gel=3.4µM*;Sfp SAR2=0.46µM*;hGST A1-1 inh=4%
COc1cc(Nc2c(C#N)cnc3cc(OCCCN4CCN(C)CC4)c(OC)cc23)c(Cl)cc1Cl | -32% | 7.9µM* | i | ? | · | · | NNMT counter=20µM*
Cc1cc(N2CCOCC2)cc2[nH]c(-c3c(NC[C@@H](O)c4cccc(Cl)c4)cc[nH]c3=O)nc12 | -39% | ? | · | ? | · | · | NNMT counter=?
Cc1cc2c(c(=O)[nH]1)OC(C(O)CC(C)C)O2 (stereo unspecified) | · | -16% | · | · | · | · | NNMT counter=2%
CS(=O)(=O)Nc1ccc2oc3c(OC(F)F)ccc(C(=O)Nc4c(Cl)cncc4Cl)c3c2c1 | · | 1%[57.5 µM] | · | · | · | ·
C/C=C/c1ccc2oc(-c3ccc(O)c(OC)c3)c(C)c2c1 | · | 4%[57.5 µM] | · | · | · | · | NNMT counter=-9%
COc1ccc(OCC(=O)NCC(c2ccc(Cl)cc2)N2CCCCC2)cc1 (stereo unspecified) | -9% | ? | i | -13% | · | ·
Cc1ccc(OCCn2c(CCNC(=O)c3ccc(Br)cc3)nc3ccccc32)cc1 | · | -17% | · | · | · | ·
S=C(Nc1cc(Cl)ccn1)N1CCN(c2cccc(Cl)c2Cl)CC1 | · | ? | · | · | -13% | 6.8µM* | Sfp PPTase inh=4.1µM*;Sfp SAR2=16µM*;hGST A1-1 inh=-6%
O=C(O)CNC(=O)c1nc(Cl)c2ccccc2c1O | · | 10% | · | · | · | ·
COc1c/c(=C2\C=c3ccccc3=N2)[nH]/c1=C/c1[nH]c(C)cc1C | · | · | · | · | · | · | NNMT counter=?
C[S+](=O)([O-])c1ccc(C(=O)OCC(=O)N2CCNC(=O)C2)cc1[N+](=O)[O-] | · | 6% | · | · | · | ·
O=C(O)c1ccc(O)c2ncc(-c3ccc(C(=O)N4CCNCC4)cc3)cc12 | · | 7% | · | · | · | ·
Cc1cccc(Nc2nc(-c3ccncc3)cs2)c1 | ? | 2.5µM* | · | -6% | · | · | NNMT counter=8.9µM*
CCN1CCN(C(=S)c2ccc(O)cc2)CC1 | · | -21% | · | · | -18% | ? | Sfp PPTase inh=19µM*;Bsub HM489 growth=-26%;Sfp gel opt=?;Sfp SAR2=18µM*
Cc1cc(C)nc(NC(=S)N2CCN(c3ncccc3C#N)CC2)c1 | · | ? | · | · | -29% | 22µM* | Sfp PPTase inh=0.58µM*;Bsub HM489 growth=?;Sfp gel opt=?;Sfp SAR2=1.2µM*;hGST A1-1 inh=?
CC(=O)N[C@@H](CC(C)C)C(=O)N[C@@H](CCC(=O)O)C(=O)N[C@@H](CCC(=O)O)C(=O)N[C@@H](CC(=O)O)C(=O)Nc1ccc2c(C(F)(F)F)cc(=O)oc2c1 | · | -4%[57.5 µM] | · | · | · | · | NNMT counter=-9%
Cc1[nH]c(/C=C2\C(=O)Nc3cc(-c4ccccc4)ccc32)c(C)c1CCC(=O)O | · | ? | · | · | · | · | NNMT counter=28%
COc1cc(NC(=S)N2CCN(c3cccc(C(F)(F)F)c3)CC2)nc2ccccc12 | · | ? | · | · | -57% | 5.4µM* | Sfp PPTase inh=1.9µM*;Bsub HM489 growth=47µM*;Sfp gel opt=0.79µM*;Sfp SAR2=0.65µM*
O=S(=O)(Nc1nc(-c2ccccc2C(F)(F)F)nc2ccccc12)c1ccc(Br)cc1 | · | 9% | · | · | · | ·
Cc1cc(C)nc(NC(=S)N2CCN(c3cncs3)CC2)c1 | · | ? | · | · | -18% | 24µM* | Sfp PPTase inh=7.4µM*;Bsub HM489 growth=25%;Sfp gel opt=16µM*;Sfp SAR2=4.6µM*
CCc1nc(C(N)=O)c(Nc2ccc(N3CCC(N4CCN(C)CC4)CC3)c(OC)c2)nc1NC1CCOCC1 | · | 20µM* | · | · | · | · | NNMT counter=-16%[38.3 µM]
O=C1O[C@H](C(O)CO)C(=O)C1=O (stereo partly specified) | · | -13% | · | · | · | ·
